From paper PMC12864922, “TDP-43 directly inhibits mRNA accumulation in neurites through modulation of mRNA stability” come the findings set out here.

The labels stand for the following.
B1: ENSMUSG00000043670.158|Diras1 (ssRNA)
RNA: GGGAGUUCUACAGUCCGACGAUCGCUUCGAUAUCCGCAUGCUACUGCUGAGAUAGAGACCUUGGCACAGUGGCACCUCGACAGCCACCCCGACUGGGGGUUUGGGGUGCUGAGGGUGGGGUGCCCAGCUGAGAGUCUAUCAGCAAAGUCCCUGUGUGCGGUGAUAGGACUAGUGGCUGCUGCCCUAGGGCUCUGACAGAAUCUGAGCCUCUUUGCUGGUCAUGUGUACUCUGGAGACUGUCCCCCAUGUCUGCCCUGAGUUACGGAGCCCCUGUGGUAUCUGCGAGACUGUCCAGGAGACUUGCUCUUGCGGUCGCACUAGUGUGGAAUUCUCGGGUGUCAAGG
B2: ENSMUSG00000022095.20|Fam160b2|21:25;227:231 (ssRNA)
RNA: GGGAGUUCUACAGUCCGACGAUCGCUUCGAUAUCCGCAUGCUAGGUGGGGGAAGAUUCCUGCCACACAACUUCUGCCCACGGGCAGUCUCCUGCCUGGCCAUGCUGCCACUCUGUCCUCCAUGCCGGGGACUUCAGCUGCAGGACACCUCACCUGUUGACCCCACGAGCUGAGGUUUCAAGGAGGUGCUGGCUCCUAAGGCAGUGGUAUUCUUGGAGCCUUUUAGAGGAGCUAGAGGAUGGCCAGUGAGCGCCUAGAUGCUGCCCUGCAACACAUGCGUGACUAUCUCUGCUAUAUUGUGACCCUCUUGCGGUCGCACUAGUGUGGAAUUCUCGGGUGUCAAGG
B3: ENSMUSG00000035202.138|Lars2 (ssRNA)
RNA: GGGAGUUCUACAGUCCGACGAUCGCUUCGAUAUCCGCAUGCUAAUAAAGGAUUUUAAAUUUUUUUACAAGUGAGAACCUAGCAUGUCAAGGUCCUAGGUUCCAUCUCCAACACGAAAAAAGCAAGGCAACUCUACCAAAGAAACUAAUUACAUACUUGUAUUCCCAAUAUGUGAGAAGCUGAGGAAGGAGGAUCAUGAGUUUAAAGCCAUCCUUGGUUACAUGAGACUCUUGUCUCAAAGAACUACCAGGGAUCCUAAUGGACAACAAAGGUUGAAAACCAUUGAAUUAAUAAAUGUUGUGAACUCUUGCGGUCGCACUAGUGUGGAAUUCUCGGGUGUCAAGG
B4: ENSMUSG00000061578.722|Ksr2 (ssRNA)
RNA: GGGAGUUCUACAGUCCGACGAUCGCUUCGAUAUCCGCAUGCUAUCUCUGAAUGUACGUGGGGGACUCCAACAGAUGUUGGGAGAAGACUCAAUAUGAGCAUACGGGGUCAUUGUUCAAUCCUGUAUCAAGACCUUGGAGUUGUCUAAGGCUGUGGGUUUUAAAUACCUGCUGCAGGCCUCCCAUCUCUGGCUCUUUGUUUCCACUCUGGCCCAAGUUUGAGUCUCCAUAUGGGCCCUUCCUGUCCUCAUGCCCUGCCUGUCUUCAUUCCACCCAUCCACCCUCCUAAGGAUUGGUCUUGUUCCCUCUUGCGGUCGCACUAGUGUGGAAUUCUCGGGUGUCAAGG
B5: ENSMUSG00000058297.268|Spock2 (ssRNA)
RNA: GGGAGUUCUACAGUCCGACGAUCGCUUCGAUAUCCGCAUGCUAAUUUGAUGAAGAAUUCCUUACCUGGGCCUCUGAUACCCUUUGGUACGCGUACGUGUGUGUGGCGCGUAUACGUGUGUGUGUGUGUGUGUGUGUGUGUGUGUGUGUGUGUGUGUGAGAGAGAGAGAGAGAGAGAGAGAGAGAGAGAGAGAGAAAGAGAGAGAGAAUGAGAGAGAAUGAGAGAGAGAAUACCCGAGGGCCACCCUGAUGCCCAGGAAGAGUGAGGGCAGCCCCCUGUGUGGUGGAAGAGGCUGGGCAGCUAGCUCUUGCGGUCGCACUAGUGUGGAAUUCUCGGGUGUCAAGG
B6: ENSMUSG00000058297.271|Spock2 (ssRNA)
RNA: GGGAGUUCUACAGUCCGACGAUCGCUUCGAUAUCCGCAUGCUAUACCUGGGCCUCUGAUACCCUUUGGUACGCGUACGUGUGUGUGGCGCGUAUACGUGUGUGUGUGUGUGUGUGUGUGUGUGUGUGUGUGUGUGUGUGAGAGAGAGAGAGAGAGAGAGAGAGAGAGAGAGAGAGAAAGAGAGAGAGAAUGAGAGAGAAUGAGAGAGAGAAUACCCGAGGGCCACCCUGAUGCCCAGGAAGAGUGAGGGCAGCCCCCUGUGUGGUGGAAGAGGCUGGGCAGCUAGCUACUGGGGACCUUGUGCCUCUUGCGGUCGCACUAGUGUGGAAUUCUCGGGUGUCAAGG
B7: ENSMUSG00000058297.267|Spock2 (ssRNA)
RNA: GGGAGUUCUACAGUCCGACGAUCGCUUCGAUAUCCGCAUGCUAUGAUAUAUUUGAUGAAGAAUUCCUUACCUGGGCCUCUGAUACCCUUUGGUACGCGUACGUGUGUGUGGCGCGUAUACGUGUGUGUGUGUGUGUGUGUGUGUGUGUGUGUGUGUGUGUGUGAGAGAGAGAGAGAGAGAGAGAGAGAGAGAGAGAGAGAAAGAGAGAGAGAAUGAGAGAGAAUGAGAGAGAGAAUACCCGAGGGCCACCCUGAUGCCCAGGAAGAGUGAGGGCAGCCCCCUGUGUGGUGGAAGAGGCUGGGCCUCUUGCGGUCGCACUAGUGUGGAAUUCUCGGGUGUCAAGG
B8: ENSMUSG00000058297.266|Spock2 (ssRNA)
RNA: GGGAGUUCUACAGUCCGACGAUCGCUUCGAUAUCCGCAUGCUAUUUCCUUGAUAUAUUUGAUGAAGAAUUCCUUACCUGGGCCUCUGAUACCCUUUGGUACGCGUACGUGUGUGUGGCGCGUAUACGUGUGUGUGUGUGUGUGUGUGUGUGUGUGUGUGUGUGUGUGUGAGAGAGAGAGAGAGAGAGAGAGAGAGAGAGAGAGAGAAAGAGAGAGAGAAUGAGAGAGAAUGAGAGAGAGAAUACCCGAGGGCCACCCUGAUGCCCAGGAAGAGUGAGGGCAGCCCCCUGUGUGGUGGAAGAGGCUCUUGCGGUCGCACUAGUGUGGAAUUCUCGGGUGUCAAGG
B9: ENSMUSG00000031028.129|Tub (ssRNA)
RNA: GGGAGUUCUACAGUCCGACGAUCGCUUCGAUAUCCGCAUGCUACCAAAUAUCUGAGUGGAUGGGGAUGAUAGGAGUCAUCCAGUAGACUCCCUACAUCAGGGCUCUCAGCAGCCCCAGCACAACACCUAUGACACACACACAGGAUCUAGGUCACCAUUCAAGUAAUGGUAUGCUUCAGGAAGAAUGUCCUCUCUGGGAAGACUCAGCUCCCAUUAUUGCCAGCAUGCCAUGAUCAGUGAGGGCUGUGUGCCAUGCUUAGGGGGAUGGCGCAGGGUGAGGGGAGCAGAGGAUAUUUUAGGGCCCUCUUGCGGUCGCACUAGUGUGGAAUUCUCGGGUGUCAAGG
B10: ENSMUSG00000058297.78|Spock2 (ssRNA)
RNA: GGGAGUUCUACAGUCCGACGAUCGCUUCGAUAUCCGCAUGCUACUCAGCCCAACACCUGGAAUCCCUGCCCUGCCUAAUCAGCCCUACCCCAUCCUGCCUUUCUUCCUUCCUCUUCUGAGGCCAGGGAGAGGGAGGGAGGGCAGGCAGCUGAAAGCUGAGCGUCCUCCCCAAAUUGGGCUGAUUUGAUAUGAAAGCCCCACCACGGUCUUGUGGUGAUGAGGCAGGACCUGUACACACAGCAAGGCUUACUAUCCGUCUCCUGACAUCCGAAGAGCUCGUCGCAGGUGUGUCUAAUGGCCCUUCUCUUGCGGUCGCACUAGUGUGGAAUUCUCGGGUGUCAAGG
B11: ENSMUSG00000031028.156|Tub|40:45;125:130 (ssRNA)
RNA: GGGAGUUCUACAGUCCGACGAUCGCUUCGAUAUCCGCAUGCUAAGCUCCCAUUAUUGCCAGCAUGCCAUGAUCAGUGAGGGCACACACCCAUGCUUAGGGGGAUGGCGCAGGGUGAGGGGAGCAGAGGAUAUUUUAGGGCCACAAGAGCUCAGAGGUAGCGGACCUCACACACGUUCACCAACAGCAAUGCUGAUCCCUGAGUAUAGGGCACAUGUCUCUUGGUUACCUCACUGGUUAAUGGCAGAGUUGAGAACCUCAAAUUCUUUUGUUCCUACUGUUGCCCAGAAACUAGACUCUCUGACCUCUUGCGGUCGCACUAGUGUGGAAUUCUCGGGUGUCAAGG
B12: ENSMUSG00000028439.157|Fam219a (ssRNA)
RNA: GGGAGUUCUACAGUCCGACGAUCGCUUCGAUAUCCGCAUGCUAUAGCUCAAAGUCCAGGAGCCAGGCUUCCAGAAAGGCUCUUCAAGAGCAAGCUUAAGGAAAUACAGUGAGCCAAGUGGCUGUAUGAUAUGGUAUGGUAUGGUAUGGUAUGGUAUGGUAUGGUAUGCACAUGUGUGUGCAUGUGUGUGUGCCUGUGUGUGUGCGUGUGCGUGUGUGUAUGUGUGUGCGUGUGUGUGUGUGUGUGUUGUACCCGAGUGUGUGUUGAGCCUAUCUGUCCAGGGAACCAGAUUGGUGUCCGAGAUCUCUUGCGGUCGCACUAGUGUGGAAUUCUCGGGUGUCAAGG
B13: ENSMUSG00000028439.156|Fam219a (ssRNA)
RNA: GGGAGUUCUACAGUCCGACGAUCGCUUCGAUAUCCGCAUGCUAUCACCCUAGCUCAAAGUCCAGGAGCCAGGCUUCCAGAAAGGCUCUUCAAGAGCAAGCUUAAGGAAAUACAGUGAGCCAAGUGGCUGUAUGAUAUGGUAUGGUAUGGUAUGGUAUGGUAUGGUAUGGUAUGCACAUGUGUGUGCAUGUGUGUGUGCCUGUGUGUGUGCGUGUGCGUGUGUGUAUGUGUGUGCGUGUGUGUGUGUGUGUGUUGUACCCGAGUGUGUGUUGAGCCUAUCUGUCCAGGGAACCAGAUUGGUGUCCUCUUGCGGUCGCACUAGUGUGGAAUUCUCGGGUGUCAAGG

Whole data set: some 9,900 sequences, median “r (bound/input frequency ratio)” near 0.7, cut for the highest 2% near 6.5. For the sample, the highest values were picked, then their nearest neighbours and some sequences at random.

The assay deals with TDP-43 (Homo sapiens, UniProt Q13148 1-414). The assay can be described thus: RNA Bind-n-Seq with designed 260-mer pool; 25 mM Tris-HCl, 150 mM KCl, 3 mM MgCl2, BSA (printed 500 mg/mL), 20 units/mL SUPERase IN; pH not stated; 500 nM RNA pool, 1 h, 4 C; TDP-43 5, 50, 500 nM; high values mean tight binding. Particulars: protein: recombinant; tags: SBP (GST cleaved off with PreScission; pGEX-GST-SBP). Put shortly: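 Recombinant SBP-tagged TDP-43 at 5, 50 or 500 nM was captured on streptavidin beads, then incubated 1 h at 4 °C with 500 nM of an in vitro-transcribed 260-nt 3′ UTR oligo pool in 25 mM Tris-HCl, 150 mM KCl, 3 mM MgCl2, BSA and SUPERase IN. Bound RNA was washed, eluted with biotin, reverse transcribed, PCR-amplified and sequenced. Binding is R, each oligo's mapped-read-normalized abundance in the bound sample divided by its abundance in input. Duplicates used two independent protein batches.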
Chain of TDP-43 (Q13148 whole entry): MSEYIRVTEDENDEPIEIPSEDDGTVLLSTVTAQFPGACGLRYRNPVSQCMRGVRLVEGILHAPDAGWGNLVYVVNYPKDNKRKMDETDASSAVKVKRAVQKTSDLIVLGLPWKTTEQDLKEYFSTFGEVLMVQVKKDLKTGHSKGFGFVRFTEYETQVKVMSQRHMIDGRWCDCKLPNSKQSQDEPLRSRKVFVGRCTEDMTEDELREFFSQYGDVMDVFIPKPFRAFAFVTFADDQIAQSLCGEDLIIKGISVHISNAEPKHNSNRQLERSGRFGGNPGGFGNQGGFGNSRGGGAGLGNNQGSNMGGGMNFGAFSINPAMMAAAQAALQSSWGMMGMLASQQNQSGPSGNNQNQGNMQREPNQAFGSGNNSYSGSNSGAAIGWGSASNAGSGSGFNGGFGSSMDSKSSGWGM
B1: the binding signal is 0.372 R (bound/input frequency ratio).
In the case of B2 it was 0.271 R (bound/input frequency ratio); in that of B3, 0.101 R (bound/input frequency ratio); in that of B4, 1.64 R (bound/input frequency ratio).
Next, B5: 2.37 R (bound/input frequency ratio).
Next, B6: 8.28 R (bound/input frequency ratio); B7: 8.95 R (bound/input frequency ratio).
For the molecule B8, the binding signal is 5.83 R (bound/input frequency ratio).
With B9, the binding signal was 0.521 R (bound/input frequency ratio).
Next, B10: 0.631 R (bound/input frequency ratio).
Take B11: the binding signal is 0.266 R (bound/input frequency ratio).
For the molecule B12, the binding signal is 7.39 R (bound/input frequency ratio).
Turning to B13, the binding signal was 6.74 R (bound/input frequency ratio).
